In the library only some 15% were active in any assay of this set; here they are far more common.
DT40 TDP1 CPT – qHTS for Inhibitors of human tyrosyl-DNA phosphodiesterase 1 (TDP1): qHTS in cells in presence of CPT; chicken DT40 Tdp1-/-;hTDP1 cells + 20 nM CPT, ATP luminescence, 48 h; Potency, µM (series often up to 46.2 µM), for the others: at the highest dose activity change, negative = growth inhibition, hits mostly inhibitors; 420,000 tested, 12% active; AID 686979, 2013; also: nearly all actives have a fitted effect of over 55% in size
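Chicken DT40 Tdp1-/- cells stably complemented with human TDP1 were seeded at 400 cells/well in medium containing 20 nM camptothecin, exposed to pin-transferred compounds, and grown at 37 °C for at least 48 hr. Viability was read as ATP luminescence.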
VP16 counter – VP16 counterscreen qHTS for inhibitors of ROR gamma transcriptional activity. 310,000 tested, 3.5% active. Drosophila S2 Gal4-VP16 UAS-luciferase, luminescence, 20 h. Potency, µM (highest dose often 53.6 µM), without a hit: at the highest dose activity, negative = inhibition, actives largely listed as inhibitors. AID 2546, 2010;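 also: Gal4-VP16 expression switched on by copper sulfate through the metallothionein promoter; nearly all actives have a fitted effect of over 50% in size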
RORg inh – qHTS for inhibitors of ROR gamma transcriptional activity; Nuclear receptor ROR-gamma (Mus musculus), P51450; Drosophila S2 Gal4-RORgamma UAS-luciferase reporter, 20 h; Potency, µM (series often up to 53.6 µM), without a hit: at the top dose activity change, negative = inhibition, hits mostly inhibitors; 310,000 tested, 5.4% active; AID 2551, 2010; also: nearly all actives have a fitted effect of over 60% in size
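Luminescence from a UAS-regulated Photinus luciferase reporter in stably transfected Drosophila Schneider cells is measured; decreased signal marks ROR gamma inhibition. Fusion expression is induced by 700 uM copper sulfate for 20 hr.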
ELG1 DNA repair – qHTS screen for small molecules that inhibit ELG1-dependent DNA repair in human embryonic kidney (HEK293T) cells expressing luciferase-tagged ELG1; Potency, µM (highest dose often 46.1 µM), for inactives: top-dose activity change, negative = inhibition, most hits filed as inhibitors; HEK293T ELG1-luciferase reporter, luminescence, 16 h; DNA damage induced by 5-fluorouridine; AID 504467, 2011; 330,000 tested, 2.3% active; also: nearly all actives have a fitted effect of over 55% in size
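Overnight (16 hr) co-exposure of 2,000 cells/well to 5-fluorouridine and compound at 37 °C preceded detection. Luciferase was quantified via ONE-Glo luminescence; loss of signal denotes inhibition.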
12-LOX inh – Primary qHTS assay for inhibitors of human arachidonate 12S-lipoxygenase (ALOX12): Round 2 | Potency, µM (series often up to 108 µM), for the others: top-dose activity change, negative = inhibition, usual class: inhibitors | purified 12hLO, xylenol orange hydroperoxide absorbance | Polyunsaturated fatty acid lipoxygenase ALOX12 (Homo sapiens), P18054 | 580,000 tested, 1.1% active
Target sequence (P18054 whole entry, looked up): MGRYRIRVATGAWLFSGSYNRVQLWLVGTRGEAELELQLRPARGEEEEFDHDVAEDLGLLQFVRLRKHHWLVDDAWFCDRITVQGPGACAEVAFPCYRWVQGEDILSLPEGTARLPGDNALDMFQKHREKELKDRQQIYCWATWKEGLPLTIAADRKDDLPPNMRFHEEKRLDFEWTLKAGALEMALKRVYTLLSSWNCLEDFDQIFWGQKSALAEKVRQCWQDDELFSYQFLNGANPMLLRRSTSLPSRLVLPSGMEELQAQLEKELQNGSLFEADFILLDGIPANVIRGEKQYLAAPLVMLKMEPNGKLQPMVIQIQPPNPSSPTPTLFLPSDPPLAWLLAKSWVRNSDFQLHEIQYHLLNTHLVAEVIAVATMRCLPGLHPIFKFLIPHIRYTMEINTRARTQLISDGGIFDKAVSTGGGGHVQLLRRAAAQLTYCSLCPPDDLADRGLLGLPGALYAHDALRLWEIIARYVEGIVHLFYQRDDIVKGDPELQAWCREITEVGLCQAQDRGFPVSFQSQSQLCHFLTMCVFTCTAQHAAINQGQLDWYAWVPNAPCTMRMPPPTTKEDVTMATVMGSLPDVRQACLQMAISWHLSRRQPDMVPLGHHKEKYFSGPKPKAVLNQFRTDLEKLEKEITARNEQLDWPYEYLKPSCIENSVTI
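Hydroperoxide product was detected by ferrous iron/xylenol orange as the 573 to 405 nm absorbance ratio. Arachidonic acid at 40 uM (final) was turned over for 30 min at room temperature by 150 nM human 12hLO, pH 7.0 Hepes buffer, after 15 min compound preincubation.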
TDP1 cell noCPT – qHTS for Inhibitors of human tyrosyl-DNA phosphodiesterase 1 (TDP1): qHTS in cells in absence of CPT. 420,000 tested, 15% active. AID 686978, 2013. Potency, µM (titrated, usually from 46.2 µM), without a hit: top-dose activity change, negative = growth inhibition, actives largely listed as inhibitors. DT40 Tdp1-/- hTDP1 cells, no CPT, ATP luminescence, 48 h; also: nearly all actives have a fitted effect of over 55% in size
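DT40 Tdp1-/-;hTDP1 cells, no CPT (DMSO vehicle only), 400 cells/well; compounds pin-transferred; ≥48 hr, 37 °C; CellTiter-Glo 30 min RT dark, luminescence read.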
* marks the source's active call; other numbers are inactive results; u = inconclusive; x = no result shown; ! = repeats disagree; [ ] = dose if it differs, or a comment. Calls follow the shape of the dose curve; as a rule, active = well fitted curve in the direction sought with a large enough effect; inconclusive = small, poorly fitted or top-dose-only effect, or another doubt; inactive = no such curve, though single readings can be large; an effect the other way counts as inactive or inconclusive. % is scaled to controls: 0 for no effect and ±100 for the full control effect; potency is read from the fitted curve at half-maximal effect.

SMILES	DT40 TDP1 CPT	VP16 counter	RORg inh	ELG1 DNA repair	12-LOX inh	TDP1 cell noCPT
Cc1cc(/C=C\c2ccccc2)nc2ccccc12	-7%	-7%	11µM*	u	0%	-23%
CC(=O)c1cccc(NC(=O)Cc2c(C)c3ccc(O)cc3oc2=O)c1	x	x	x	x	2%	x
COc1ccc(C)c2sc(=NC(=O)c3ccccc3)n(C)c12	u	26%	4%	u	2%	21µM*
COCCNC(=O)[C@@H]1C[C@@H](O)CN1C1CCN(C(=O)c2ccccc2OC)CC1	x	x	x	x	51%	x
COCC1CN(C(=O)COc2ccccc2)CC12CCNCC2 (configuration not stated)	x	x	x	x	39%	x
O=C(Nc1nc(-c2cccs2)cs1)C1=COCCO1	u	-9%	23%	u	u	23µM*
COc1ccc(-c2noc(CN(C(=O)c3cc(OC)c(OC)cc3OC)C(C)C)n2)cc1	u	x	x	x	-10%	u
CN1CCN(c2ccccc2NC(=O)c2ccc(-c3ccccc3)cc2)CC1	u	-2%	-11%	u	u	16µM*
OCc1ccc(Cl)cc1Cl	14%	-3%	14%	x	-11%[22.9 µM]	-10%
O=C(O)c1cccc(-c2cc3ccccc3oc2=O)c1	x	x	x	x	-52%	x
COc1ccccc1/C=c1\sc2nc(-c3ccccc3OC)nn2c1=O	u	-8%	-16%	-3%	-12%	16µM*
CN(C)C(=O)CSc1nc(-c2ccccc2)c(-c2ccccc2)o1	-28%	4%[10 µM]	23%	-9%	0%	u
Cc1cc(NC(=O)C(C)C)ccc1Br	x	x	x	x	17%	x
C=C(C)Cn1c2ccc(NC(=O)NCc3ccccc3)cc2c(=O)n1C	-10%	x	x	x	-7%	-5%
CC1(C(=O)NS(=O)(=O)C2CC2)CCCN(C(=O)c2cc3ccccc3s2)C1 (configuration not stated)	0.65µM*	x	x	x	0%	0.82µM*
COc1ccc(N2CCN(C(=O)Cn3cnc4sc(C)c(S(=O)(=O)N5CCC(C)CC5)c4c3=O)CC2)cc1	u	x	x	x	-24%	23µM*
O=C(c1ccc(CS(=O)Cc2cccc(Cl)c2)o1)N1CCN(c2ccc(F)cc2)CC1 (configuration not stated)	u	x	x	x	-21%	16µM*
Cc1nc(N(C)Cc2ccccc2)c2c(C)c(C)sc2n1	u	u	20µM*	0%	-6%	u
O=S(=O)(NC1CCCCCCC1)c1ccccc1	-21%	-7%	15%	-2%	-1%	u
Cc1ccc(N2CC(c3nc4ccccc4n3CCN3CCOCC3)CC2=O)cc1Cl (configuration not stated)	x	x	x	x	1%	x
CS(=O)(=O)N1N=C(c2ccccc2)CC1c1ccco1 (configuration not stated)	x	x	x	x	-22%	x
COc1cc(NC(=S)Nc2cccnc2)cc(OC)c1OC	-18%	-12%	10%	6%	45µM*	-7%
COc1ccc(C2=Nc3ccccc3OC2)cc1	26µM*	-1%	4%	u	45µM*	15µM*
COc1cc(CN2CCN(c3ncccc3C#N)CC2CCO)cc(OC)c1 (configuration not stated)	x	x	x	x	8%	x
CCN(C(=O)CN1C(=O)S/C(=C\c2cccc(Cl)c2)C1=O)C1CCS(=O)(=O)C1 (configuration not stated)	-13%	-3%	17%	0%	0%	3%
SMILES	DT40 TDP1 CPT	VP16 counter	RORg inh	ELG1 DNA repair	12-LOX inh	TDP1 cell noCPT
COc1ccccc1Cn1c(CNS(=O)(=O)c2ccc(CC(C)C)cc2)nc2cccnc21	21µM*	x	x	x	0%	13µM*
CCOC(CNC(=O)c1cccn2c(=O)c3c(C)c(C)sc3nc12)OCC	16µM*	-3%	-4%	u	-2%	18µM*
N/C(=N\OC(=O)c1ccccc1)C(C(=O)NOC(=O)c1ccccc1)C1CCCCC1 (configuration not stated)	26µM*	x	x	x	-4%	18µM*
COc1ccc2c(c1)C(=O)C(=O)N2CCS(=O)(=O)c1ccccc1	7.3µM*	-3%	4%	-3%	-10%	2.3µM*
COc1ccc(CNC(=O)COc2cc3c(c4oc(=O)cc(C)c24)CCC(C)(C)O3)cc1OC	21µM*	-4%	12%	u	4%	23µM*
COCCNC(=O)N1CCC(OC2CCN(Cc3ccccc3)CC2)CC1	x	x	x	x	85%	x
O=C(NCc1ccco1)c1ccc(-c2ccc3nccn3c2)cc1	23µM*	x	x	x	u	u
CCc1ccccc1NCC(=O)Nc1ccc(Cl)c(C(F)(F)F)c1	26µM*	u	10%[10 µM]	-3%	8%	16µM*
COC[C@@H]1CCCN1CCC(=O)Nc1ccc(C(=O)OC)cc1	x	x	x	x	46%	x
CC1CCCCN1Cc1c(O)ccc2c(=O)c(-c3ccccc3)coc12 (configuration not stated)	8.2µM*	2%	18%	-8%	1%	10µM*
Cc1cnc(CC2CCN(C(=O)N(C)C)C2)n1CC1CC1 (configuration not stated)	x	x	x	x	8%	x
COc1ccccc1N1CCN(c2nc(CNC(=O)C3CC34CCCC4)nc3ccccc23)CC1 (configuration not stated)	-13%[9.04 µM]	x	x	x	u	21µM*
CN1CCN(C(CNC(=O)C(=O)Nc2ccc(F)cc2)c2cccnc2)CC1 (configuration not stated)	-21%	x	x	x	-15%	-3%
CN1CCCCC(CC(=O)Nc2ccc(F)c(F)c2)C1=O (configuration not stated)	x	x	x	x	44%	x
O=C(/C=C/c1ccccc1[N+](=O)[O-])Nc1cccc(S(=O)(=O)NC2=NCCCCC2)c1	u	x	x	u	-6%	21µM*
N#Cc1c(N2CCN(C(=O)C(=O)NCCO)CC2)nc(-c2ccccc2)c2c1CCCC2	x	x	x	x	11%	x
